Counter-ions that a name gives are not always drawn. ± gives the standard deviation of the averaged measurements. Over roughly 1,700 compounds, “cell number in HSV-1-infected wells relative to infected DMSO wells (H2B-RFP signal)” has its median near 100; the highest 2% begin near 140. The sample holds the highest values, similar compounds and a random draw of the others, so the mix is not that of the screen.
Test system: A549 infected with HSV-1
Test: cell number in HSV-1-infected wells relative to infected DMSO wells (H2B-RFP signal); higher = more surviving cells (uninfected or antiviral-protected wells give about 200%; low = toxicity)
Conditions: 10 µM; 48 h; MOI: 0.1
Experimental: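 Selleck FDA-approved library (L1300) screened in duplicate at 10 µM on A549 H2B-mRuby cells in 384-well plates, infected with HSV-1 strain 17 YFP-ICP4 at MOI 0.1 one hour before drug addition. Imaged after 2 days at 37°C. Cell growth (H2B-RFP) and infection (ICP4-YFP) are expressed as % of DMSO-treated wells. Hits: growth >90% and infection <20% of DMSO.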

Row | SMILES | cell number in HSV-1-infected wells
1 | Nc1cc(C(Cl)=C(Cl)Cl)c(S(N)(=O)=O)cc1S(N)(=O)=O [Clorsulon] | 114 ± 7.9%
2 | CCc1c(C)[nH]c2c1C(=O)C(CN1CCOCC1)CC2 (stereo unspecified) [Molindone hydrochloride] | 93 ± 20%
3 | CO/N=C(\C(=O)N[C@@H]1C(=O)N2C(C(=O)O)=CCS[C@H]12)c1csc(N)n1 [Ceftizoxime] | 136 ± 15%
4 | COc1ccccc1OCC(O)COC(N)=O (stereo unspecified) [Methocarbamol] | 115 ± 1.9%
5 | Cl.NCCCC[C@H](N)C(=O)O [L-Lysine hydrochloride] | 123.8 ± 0.98%
6 | CC(=O)O[C@]1(C(C)=O)CC[C@H]2[C@@H]3C=C(C)C4=CC(=O)CC[C@]4(C)[C@H]3CC[C@@]21C [Megestrol Acetate] | 112 ± 9.4%
7 | CC(=O)O[C@]1(C(C)=O)CC[C@H]2[C@@H]3C=C(Cl)C4=CC(=O)[C@@H]5C[C@@H]5[C@]4(C)[C@H]3CC[C@@]21C [Cyproterone Acetate] | 118 ± 11%
8 | CC(=O)O[C@]1(C(C)=O)CC[C@H]2[C@@H]3C=C(Cl)C4=CC(=O)CC[C@]4(C)[C@H]3CC[C@@]21C [Chlormadinone acetate] | 148 ± 5.6%
9 | CN1CCN(c2ccc(C(=O)Nc3n[nH]c4ccc(Cc5cc(F)cc(F)c5)cc34)c(NC3CCOCC3)c2)CC1 [Entrectinib (RXDX-101)] | 18 ± 8.2%
10 | CCC/N=C1\S/C(=C\c2ccc(OC[C@H](O)CO)c(Cl)c2)C(=O)N1c1ccccc1C [Ponesimod] | 17.2 ± 12%
11 | CC(OC(=O)OC1CCCCC1)OC(=O)C1=C(CSc2nnnn2CCN(C)C)CS[C@@H]2[C@H](NC(=O)Cc3csc(N)n3)C(=O)N12 (stereo partly specified) [Cefotiam Hexetil Hydrochloride] | 76.7 ± 3.4%
12 | CC(C)(CO)[C@@H](O)C(=O)NCCCO [D panthenol] | 121 ± 46%
13 | CNC1CCCN(c2c(F)cc3c(=O)c(C(=O)O)cn(C4CC4)c3c2OC)C1 (stereo unspecified) [Balofloxacin] | 117 ± 1.2%
14 | COc1c(N2CCNC(C)C2)c(F)cc2c(=O)c(C(=O)O)cn(C3CC3)c12 (stereo unspecified) [Gatifloxacin] | 108 ± 17%
15 | COc1c(N2C[C@@H]3CCCN[C@@H]3C2)c(F)cc2c(=O)c(C(=O)O)cn(C3CC3)c12 [Moxifloxacin] | 145 ± 32%
16 | COc1c(N2C[C@@H]3CCCN[C@@H]3C2)c(F)cc2c(=O)c(C(=O)O)cn(C3CC3)c12 [Moxifloxacin HCl] | 87.9 ± 22%
17 | CCCN1CCCC[C@H]1C(=O)Nc1c(C)cccc1C [Ropivacaine] | 115 ± 7.2%
18 | CCCN1CCCC[C@H]1C(=O)Nc1c(C)cccc1C [Ropivacaine HCl] | 87.6 ± 6.9%
19 | [Cl][Mn][Cl] [Manganese chloride] | 109 ± 4.5%
20 | CCOc1ccc(Cc2cc([C@@H]3O[C@H](SC)[C@@H](O)[C@H](O)[C@H]3O)ccc2Cl)cc1 [Sotagliflozin (LX4211)] | 61.71 ± 0.063%
21 | COc1cc2c(cc1OC)[C@H]1C[C@@H](OC(=O)[C@@H](N)C(C)C)[C@H](CC(C)C)CN1CC2 [Valbenazine tosylate] | 134 ± 41%
22 | CN1CCN(c2cc3c(cc2F)c(=O)c(C(=O)O)cn3-c2ccc(F)cc2)CC1 [Difloxacin HCl] | 129 ± 16%
23 | CCn1cc(C(=O)O)c(=O)c2cc(F)c(N3CCNCC3)cc21 [Norfloxacin] | 97.4 ± 27%
24 | CN1C[C@@H]2C[C@H]1CN2c1cc2c(cc1F)c(=O)c(C(=O)O)cn2C1CC1 [Danofloxacin Mesylate] | 110.8 ± 1.1%

Row | SMILES | cell number in HSV-1-infected wells
25 | O=C(O)c1cn(C2CC2)c2cc(N3CCNCC3)c(F)cc2c1=O [Ciprofloxacin hydrochloride hydrate] | 139 ± 2.3%
26 | O=C(O)c1cn(-c2ccc(F)cc2)c2cc(N3CCNCC3)c(F)cc2c1=O [Sarafloxacin HCl] | 151 ± 7.2%
27 | CCN1CCN(c2cc3c(cc2F)c(=O)c(C(=O)O)cn3C2CC2)CC1 [Enrofloxacin] | 147 ± 8.9%
28 | NC(=O)c1cccc2cn(-c3ccc([C@@H]4CCCNC4)cc3)nc12 [Niraparib (MK-4827) tosylate] | 71.7 ± 13%
29 | NC(=O)c1cccc2cn(-c3ccc([C@@H]4CCCNC4)cc3)nc12 [Niraparib (MK-4827)] | 71.2 ± 3.2%
30 | C[C@H](CCC(=O)O)[C@H]1CC[C@H]2[C@@H]3CC[C@@H]4C[C@H](O)CC[C@]4(C)[C@H]3C[C@H](O)[C@]12C [Deoxycholic acid] | 109 ± 44%
31 | COCC[n+]1c2c(n(Cc3cnccn3)c1C)C(=O)c1ccccc1C2=O [YM155 (Sepantronium Bromide)] | 9.16 ± 6%
32 | CCN1CC(CCN2CCOCC2)C(c2ccccc2)(c2ccccc2)C1=O (stereo unspecified) [Doxapram] | 96.5 ± 8.2%
33 | CCN1CC(CCN2CCOCC2)C(c2ccccc2)(c2ccccc2)C1=O (stereo unspecified) [Doxapram HCl] | 91.29 ± 0.3%
34 | CC(C)N(CCCCOCC(=O)NS(C)(=O)=O)c1cnc(-c2ccccc2)c(-c2ccccc2)n1 [Selexipag] | 80.8 ± 1.5%
35 | CN(C/C=C/C#CC(C)(C)C)Cc1cccc2ccccc12 [Terbinafine] | 99.9 ± 40%
36 | CN(C/C=C/C#CC(C)(C)C)Cc1cccc2ccccc12 [Terbinafine HCl] | 101 ± 9%
37 | OC[C@H]1O[C@H](O[C@H]2[C@H](O)[C@@H](O)C(O)O[C@@H]2CO)[C@H](O)[C@@H](O)[C@@H]1O (mixture of isomers) [Maltose] | 117 ± 4.3%
38 | Cc1c(-c2cnccn2)ssc1=S [Oltipraz] | 100 ± 4%
39 | C[C@@H](c1nc(-c2ccc(C#N)cc2)cs1)[C@](O)(Cn1cncn1)c1cc(F)ccc1F [Isavuconazole] | 99.7 ± 21%
40 | CC(C)OC(=O)OCOP(=O)(CO[C@H](C)Cn1cnc2c(N)ncnc21)OCOC(=O)OC(C)C [Tenofovir Disoproxil Fumarate] | 147.7 ± 0.7%
41 | CC(C)OC(=O)[C@H](C)N[P@](=O)(OC[C@H]1O[C@@H](n2ccc(=O)[nH]c2=O)[C@](C)(F)[C@@H]1O)Oc1ccccc1 [Sofosbuvir (PSI-7977, GS-7977)] | 73.7 ± 21%
42 | C[C@H](Cn1cnc2c(N)ncnc21)OCP(=O)(O)O [Tenofovir] | 79.9 ± 13%
43 | CC(C)OC(=O)[C@H](C)N[P@](=O)(CO[C@H](C)Cn1cnc2c(N)ncnc21)Oc1ccccc1 [Tenofovir Alafenamide (GS-7340)] | 189.3 ± 1.6%
44 | CC(C)(C)C(=O)OCOP(=O)(COCCn1cnc2c(N)ncnc21)OCOC(=O)C(C)(C)C [Adefovir Dipivoxil] | 64.6 ± 8.8%
45 | O=c1oc2c(O)c(O)cc3c(=O)oc4c(O)c(O)cc1c4c23 [Ellagic acid] | 106 ± 2.3%
46 | N=C1CCCN1Cc1[nH]c(=O)[nH]c(=O)c1Cl [Tipiracil hydrochloride] | 107 ± 1.8%
47 | COC(=O)N[C@@H](C)CNc1nccc(-c2cn(C(C)C)nc2-c2cc(Cl)cc(NS(C)(=O)=O)c2F)n1 [Encorafenib (LGX818)] | 124 ± 6.5%
48 | CNCC[C@H](Oc1cccc2ccccc12)c1cccs1 [Duloxetine] | 121.44 ± 0.086%

Row | SMILES | cell number in HSV-1-infected wells
49 | CNCC[C@H](Oc1cccc2ccccc12)c1cccs1 [Duloxetine HCl] | 92.1 ± 10%
50 | CNC(=O)c1ccc(Nc2ncc(C(F)(F)F)c(NCc3nccnc3N(C)S(C)(=O)=O)n2)cc1 | 27.6 ± 6.6%
51 | CC(C)(Oc1ccc(Cl)cc1)C(=O)O [Clofibric Acid] | 82.4 ± 11%
52 | CC(C)(Oc1ccc(CCNC(=O)c2ccc(Cl)cc2)cc1)C(=O)O [Bezafibrate] | 147 ± 48%
53 | CC(C)(Oc1ccc(C(=O)c2ccc(Cl)cc2)cc1)C(=O)O [Fenofibric acid] | 75.9 ± 3.5%
54 | CC1(C)S[C@@H]2[C@H](NC(=O)COc3ccccc3)C(=O)N2[C@H]1C(=O)O [Penicillin V potassium salt] | 86.4 ± 5.6%
55 | Cc1cc(C)cc(OCC2CNC(=O)O2)c1 (stereo unspecified) [Metaxalone] | 132 ± 16%
56 | Nc1nc2[nH]cc(CCc3ccc(C(=O)N[C@@H](CCC(=O)O)C(=O)O)cc3)c2c(=O)[nH]1 [Pemetrexed Disodium Hydrate] | 67 ± 22%
57 | Nc1nc2[nH]cc(CCc3ccc(C(=O)N[C@@H](CCC(=O)O)C(=O)O)cc3)c2c(=O)[nH]1 [Pemetrexed] | 59.2 ± 18%
58 | CC(=O)SCC(Cc1ccccc1)C(=O)NCC(=O)OCc1ccccc1 (stereo unspecified) [Racecadotril] | 96.3 ± 17%
59 | Cc1cc2c(cc1S(N)(=O)=O)S(=O)(=O)CCC2 [Meticrane] | 83.96 ± 0.47%
60 | CS(=O)(=O)c1cccc(C[C@H](NC(=O)c2c(Cl)cc3c(c2Cl)CCN(C(=O)c2ccc4ccoc4c2)C3)C(=O)O)c1 [Lifitegrast] | 104 ± 15%
61 | Cn1ncc(Cl)c1-c1cc(C(=O)N[C@H](CN)Cc2ccc(F)c(F)c2)oc1Cl | 69.8 ± 17%
62 | COc1cc2nccc(Oc3ccc(NC(=O)C4(C(=O)Nc5ccc(F)cc5)CC4)cc3)c2cc1OC [Cabozantinib malate (XL184)] | 90.5 ± 47%
63 | COc1cc2nccc(Oc3ccc(NC(=O)NC4CC4)c(Cl)c3)c2cc1C(N)=O [lenvatinib Mesylate] | 144 ± 32%
64 | COc1cc2nccc(Oc3ccc(NC(=O)Nc4cc(C)on4)c(Cl)c3)c2cc1OC [Tivozanib (AV-951)] | 117 ± 40%
65 | COc1cc2nccc(Oc3ccc(NC(=O)NC4CC4)c(Cl)c3)c2cc1C(N)=O [Lenvatinib (E7080)] | 104 ± 6%
66 | COc1cc2nccc(Oc3ccc(NC(=O)C4(C(=O)Nc5ccc(F)cc5)CC4)cc3)c2cc1OC | 72.2 ± 7.6%
67 | Cc1nccn1CC1CCc2c(c3ccccc3n2C)C1=O (stereo unspecified) [Ondansetron HCl] | 74.7 ± 25%
68 | Cc1nccn1CC1CCc2c(c3ccccc3n2C)C1=O (stereo unspecified) [Ondansetron Hydrochloride Dihydrate] | 76 ± 13%
69 | CN(C)CCC=C1c2ccccc2COc2ccccc21 [Doxepin HCl] | 104 ± 11%
70 | Cc1[nH]cnc1CN1CCc2c(c3ccccc3n2C)C1=O [Alosetron Hydrochloride] | 112 ± 6.3%
71 | COC(=O)C1=C(C)NC(C)=C(C(=O)OC(C)C)C1c1cccc2nonc12 (stereo unspecified) [Isradipine] | 97.7 ± 3.5%
